Measurements as given in the supplement of paper PMC11732987, “Enantioselective OTUD7B fragment discovery through chemoproteomics screening and high-throughput optimisation” (Communications Chemistry, 2025).

Assays:
Assay in all cases: log2 ratio of Biotin-Ahx-Ub-VS probe labelling (fragment/DMSO); higher = less target engagement (more negative = stronger competition), active = hit call of the paper (q ≤ 0.05, log2 ratio ≤ -1)
Details in all cases: compound concentration: 200 uM; treatment time: 3 h
[1] = biological target: T1, USP19 (UniProt O94966)
T1 sequence (whole entry): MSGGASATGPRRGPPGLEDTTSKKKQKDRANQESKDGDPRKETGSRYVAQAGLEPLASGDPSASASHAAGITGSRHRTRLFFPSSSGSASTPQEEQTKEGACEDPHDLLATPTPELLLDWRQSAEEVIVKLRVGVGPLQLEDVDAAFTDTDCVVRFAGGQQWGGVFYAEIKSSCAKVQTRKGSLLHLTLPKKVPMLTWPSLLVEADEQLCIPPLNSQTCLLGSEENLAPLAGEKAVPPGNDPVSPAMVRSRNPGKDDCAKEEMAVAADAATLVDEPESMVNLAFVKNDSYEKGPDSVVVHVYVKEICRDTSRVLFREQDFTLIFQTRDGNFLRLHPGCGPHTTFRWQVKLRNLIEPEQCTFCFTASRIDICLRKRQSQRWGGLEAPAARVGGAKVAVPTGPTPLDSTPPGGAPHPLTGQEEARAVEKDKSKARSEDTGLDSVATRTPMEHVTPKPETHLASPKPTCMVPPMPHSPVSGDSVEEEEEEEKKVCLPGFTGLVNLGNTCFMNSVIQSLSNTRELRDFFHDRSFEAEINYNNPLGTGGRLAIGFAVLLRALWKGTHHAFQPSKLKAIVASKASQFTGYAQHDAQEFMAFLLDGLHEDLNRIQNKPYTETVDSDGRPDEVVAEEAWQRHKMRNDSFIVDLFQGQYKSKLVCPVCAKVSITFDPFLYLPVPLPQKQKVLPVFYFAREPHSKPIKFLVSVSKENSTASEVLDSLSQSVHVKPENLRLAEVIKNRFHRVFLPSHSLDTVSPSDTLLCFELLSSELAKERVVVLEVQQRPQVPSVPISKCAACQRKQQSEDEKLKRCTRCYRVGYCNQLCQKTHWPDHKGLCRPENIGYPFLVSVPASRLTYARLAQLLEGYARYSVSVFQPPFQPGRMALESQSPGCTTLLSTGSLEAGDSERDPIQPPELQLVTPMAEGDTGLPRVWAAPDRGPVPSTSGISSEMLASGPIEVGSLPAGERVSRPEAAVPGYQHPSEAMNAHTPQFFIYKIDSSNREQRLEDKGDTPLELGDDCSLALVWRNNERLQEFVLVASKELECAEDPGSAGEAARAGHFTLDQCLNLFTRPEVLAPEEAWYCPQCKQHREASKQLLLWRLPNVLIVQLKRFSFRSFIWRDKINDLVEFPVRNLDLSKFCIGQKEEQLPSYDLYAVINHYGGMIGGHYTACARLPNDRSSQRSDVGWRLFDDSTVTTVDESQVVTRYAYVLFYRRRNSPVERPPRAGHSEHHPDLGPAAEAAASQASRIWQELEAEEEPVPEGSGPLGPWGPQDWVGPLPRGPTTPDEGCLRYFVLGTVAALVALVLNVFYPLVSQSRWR
In short: (§1)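 HEK293T lysate in Tris/CHAPS/IGEPAL buffer with protease inhibitors (495 µg per sample) was given fragment at 200 µM or vehicle for 3 h, in triplicate. It then received Biotin-Ahx-Ub-VS at 0.5 µM final for 1 h. Labelled DUBs were NeutrAvidin-enriched, digested with LysC and trypsin, and run by diaPASEF LC-MS/MS. Values are average log2 fragment/vehicle ratios by unpaired t-test on global-median-normalised Spectronaut quantities of proteins with ≥2 unique peptides.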

[2] = biological target: T2, USP22 (UniProt Q9UPT9)
T2 sequence (whole entry): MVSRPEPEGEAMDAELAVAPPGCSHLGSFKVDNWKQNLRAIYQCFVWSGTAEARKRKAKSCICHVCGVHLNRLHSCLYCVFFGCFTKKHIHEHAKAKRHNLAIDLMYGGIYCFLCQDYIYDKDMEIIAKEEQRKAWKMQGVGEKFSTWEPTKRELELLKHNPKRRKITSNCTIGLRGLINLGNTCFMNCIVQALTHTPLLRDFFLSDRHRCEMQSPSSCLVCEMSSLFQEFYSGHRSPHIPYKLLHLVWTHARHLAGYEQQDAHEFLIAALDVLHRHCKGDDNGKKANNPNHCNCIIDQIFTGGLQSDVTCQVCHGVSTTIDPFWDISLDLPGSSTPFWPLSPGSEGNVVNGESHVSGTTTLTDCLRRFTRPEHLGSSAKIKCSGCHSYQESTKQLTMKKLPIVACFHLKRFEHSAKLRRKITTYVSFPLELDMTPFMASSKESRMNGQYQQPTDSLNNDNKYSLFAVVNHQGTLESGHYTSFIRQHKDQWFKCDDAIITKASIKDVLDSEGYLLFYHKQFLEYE
In short: as §1

[3] = biological target: USP24 (UniProt Q9UPU5)
In short: as §1

[4] = biological target: T3, USP25 (UniProt Q9UHP3)
T3 sequence (whole entry): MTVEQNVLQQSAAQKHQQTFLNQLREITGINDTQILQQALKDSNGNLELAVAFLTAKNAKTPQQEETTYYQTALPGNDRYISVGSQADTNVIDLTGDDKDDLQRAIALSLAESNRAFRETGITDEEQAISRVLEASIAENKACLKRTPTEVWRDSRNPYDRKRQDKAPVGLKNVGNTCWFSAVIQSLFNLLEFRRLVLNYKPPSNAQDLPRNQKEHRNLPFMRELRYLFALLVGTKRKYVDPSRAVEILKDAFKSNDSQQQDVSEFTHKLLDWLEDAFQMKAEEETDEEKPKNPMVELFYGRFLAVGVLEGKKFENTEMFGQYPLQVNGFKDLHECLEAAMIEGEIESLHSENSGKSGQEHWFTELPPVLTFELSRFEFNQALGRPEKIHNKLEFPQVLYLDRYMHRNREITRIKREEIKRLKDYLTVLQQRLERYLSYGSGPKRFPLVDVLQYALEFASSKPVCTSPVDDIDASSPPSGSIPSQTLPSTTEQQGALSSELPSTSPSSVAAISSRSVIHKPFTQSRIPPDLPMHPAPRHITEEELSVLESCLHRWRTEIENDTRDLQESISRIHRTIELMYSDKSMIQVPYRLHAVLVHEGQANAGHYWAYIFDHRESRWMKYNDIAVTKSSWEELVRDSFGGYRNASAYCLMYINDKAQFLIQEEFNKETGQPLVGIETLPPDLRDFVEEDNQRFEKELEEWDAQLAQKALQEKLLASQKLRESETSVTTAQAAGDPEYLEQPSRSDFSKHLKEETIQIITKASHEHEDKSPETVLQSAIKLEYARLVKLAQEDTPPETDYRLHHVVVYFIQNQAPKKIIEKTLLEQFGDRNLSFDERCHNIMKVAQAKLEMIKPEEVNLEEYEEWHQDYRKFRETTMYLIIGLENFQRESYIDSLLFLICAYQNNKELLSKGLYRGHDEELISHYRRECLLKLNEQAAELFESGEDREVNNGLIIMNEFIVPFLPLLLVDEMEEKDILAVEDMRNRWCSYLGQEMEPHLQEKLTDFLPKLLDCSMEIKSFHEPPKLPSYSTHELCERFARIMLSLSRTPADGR
In short: as §1

[5] = biological target: T4, USP28 (UniProt Q96RU2)
T4 sequence (whole entry): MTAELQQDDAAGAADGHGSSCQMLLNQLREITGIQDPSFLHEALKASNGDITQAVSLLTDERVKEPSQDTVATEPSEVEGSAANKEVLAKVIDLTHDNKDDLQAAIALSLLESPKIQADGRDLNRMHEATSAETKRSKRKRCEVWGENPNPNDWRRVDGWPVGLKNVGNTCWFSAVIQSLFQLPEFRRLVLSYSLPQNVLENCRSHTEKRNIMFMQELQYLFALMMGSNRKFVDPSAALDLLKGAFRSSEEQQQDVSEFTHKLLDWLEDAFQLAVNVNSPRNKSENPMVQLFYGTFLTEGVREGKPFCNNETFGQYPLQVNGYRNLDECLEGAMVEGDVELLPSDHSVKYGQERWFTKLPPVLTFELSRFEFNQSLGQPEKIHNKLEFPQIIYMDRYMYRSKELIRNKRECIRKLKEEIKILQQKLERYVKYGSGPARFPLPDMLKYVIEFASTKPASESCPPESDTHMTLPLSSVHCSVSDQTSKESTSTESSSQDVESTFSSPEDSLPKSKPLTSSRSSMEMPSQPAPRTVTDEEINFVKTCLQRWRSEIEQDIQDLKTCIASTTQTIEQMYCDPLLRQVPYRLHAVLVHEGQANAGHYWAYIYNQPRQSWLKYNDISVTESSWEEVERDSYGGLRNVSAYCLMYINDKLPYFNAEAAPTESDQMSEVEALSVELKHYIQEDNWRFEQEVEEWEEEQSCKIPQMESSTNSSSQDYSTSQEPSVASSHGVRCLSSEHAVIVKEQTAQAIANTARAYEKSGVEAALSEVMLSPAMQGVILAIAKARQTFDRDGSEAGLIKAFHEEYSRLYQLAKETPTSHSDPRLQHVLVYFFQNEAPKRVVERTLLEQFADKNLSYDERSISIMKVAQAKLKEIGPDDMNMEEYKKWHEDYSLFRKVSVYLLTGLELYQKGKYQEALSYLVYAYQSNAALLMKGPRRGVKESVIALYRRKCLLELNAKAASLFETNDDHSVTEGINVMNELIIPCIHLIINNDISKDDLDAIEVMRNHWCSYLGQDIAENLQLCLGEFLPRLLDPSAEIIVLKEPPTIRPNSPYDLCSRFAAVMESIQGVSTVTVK
In short: as §1

Measured: log2 ratio of Biotin-Ahx-Ub-VS probe labelling

Sequence of USP24 (Q9UPU5 whole entry): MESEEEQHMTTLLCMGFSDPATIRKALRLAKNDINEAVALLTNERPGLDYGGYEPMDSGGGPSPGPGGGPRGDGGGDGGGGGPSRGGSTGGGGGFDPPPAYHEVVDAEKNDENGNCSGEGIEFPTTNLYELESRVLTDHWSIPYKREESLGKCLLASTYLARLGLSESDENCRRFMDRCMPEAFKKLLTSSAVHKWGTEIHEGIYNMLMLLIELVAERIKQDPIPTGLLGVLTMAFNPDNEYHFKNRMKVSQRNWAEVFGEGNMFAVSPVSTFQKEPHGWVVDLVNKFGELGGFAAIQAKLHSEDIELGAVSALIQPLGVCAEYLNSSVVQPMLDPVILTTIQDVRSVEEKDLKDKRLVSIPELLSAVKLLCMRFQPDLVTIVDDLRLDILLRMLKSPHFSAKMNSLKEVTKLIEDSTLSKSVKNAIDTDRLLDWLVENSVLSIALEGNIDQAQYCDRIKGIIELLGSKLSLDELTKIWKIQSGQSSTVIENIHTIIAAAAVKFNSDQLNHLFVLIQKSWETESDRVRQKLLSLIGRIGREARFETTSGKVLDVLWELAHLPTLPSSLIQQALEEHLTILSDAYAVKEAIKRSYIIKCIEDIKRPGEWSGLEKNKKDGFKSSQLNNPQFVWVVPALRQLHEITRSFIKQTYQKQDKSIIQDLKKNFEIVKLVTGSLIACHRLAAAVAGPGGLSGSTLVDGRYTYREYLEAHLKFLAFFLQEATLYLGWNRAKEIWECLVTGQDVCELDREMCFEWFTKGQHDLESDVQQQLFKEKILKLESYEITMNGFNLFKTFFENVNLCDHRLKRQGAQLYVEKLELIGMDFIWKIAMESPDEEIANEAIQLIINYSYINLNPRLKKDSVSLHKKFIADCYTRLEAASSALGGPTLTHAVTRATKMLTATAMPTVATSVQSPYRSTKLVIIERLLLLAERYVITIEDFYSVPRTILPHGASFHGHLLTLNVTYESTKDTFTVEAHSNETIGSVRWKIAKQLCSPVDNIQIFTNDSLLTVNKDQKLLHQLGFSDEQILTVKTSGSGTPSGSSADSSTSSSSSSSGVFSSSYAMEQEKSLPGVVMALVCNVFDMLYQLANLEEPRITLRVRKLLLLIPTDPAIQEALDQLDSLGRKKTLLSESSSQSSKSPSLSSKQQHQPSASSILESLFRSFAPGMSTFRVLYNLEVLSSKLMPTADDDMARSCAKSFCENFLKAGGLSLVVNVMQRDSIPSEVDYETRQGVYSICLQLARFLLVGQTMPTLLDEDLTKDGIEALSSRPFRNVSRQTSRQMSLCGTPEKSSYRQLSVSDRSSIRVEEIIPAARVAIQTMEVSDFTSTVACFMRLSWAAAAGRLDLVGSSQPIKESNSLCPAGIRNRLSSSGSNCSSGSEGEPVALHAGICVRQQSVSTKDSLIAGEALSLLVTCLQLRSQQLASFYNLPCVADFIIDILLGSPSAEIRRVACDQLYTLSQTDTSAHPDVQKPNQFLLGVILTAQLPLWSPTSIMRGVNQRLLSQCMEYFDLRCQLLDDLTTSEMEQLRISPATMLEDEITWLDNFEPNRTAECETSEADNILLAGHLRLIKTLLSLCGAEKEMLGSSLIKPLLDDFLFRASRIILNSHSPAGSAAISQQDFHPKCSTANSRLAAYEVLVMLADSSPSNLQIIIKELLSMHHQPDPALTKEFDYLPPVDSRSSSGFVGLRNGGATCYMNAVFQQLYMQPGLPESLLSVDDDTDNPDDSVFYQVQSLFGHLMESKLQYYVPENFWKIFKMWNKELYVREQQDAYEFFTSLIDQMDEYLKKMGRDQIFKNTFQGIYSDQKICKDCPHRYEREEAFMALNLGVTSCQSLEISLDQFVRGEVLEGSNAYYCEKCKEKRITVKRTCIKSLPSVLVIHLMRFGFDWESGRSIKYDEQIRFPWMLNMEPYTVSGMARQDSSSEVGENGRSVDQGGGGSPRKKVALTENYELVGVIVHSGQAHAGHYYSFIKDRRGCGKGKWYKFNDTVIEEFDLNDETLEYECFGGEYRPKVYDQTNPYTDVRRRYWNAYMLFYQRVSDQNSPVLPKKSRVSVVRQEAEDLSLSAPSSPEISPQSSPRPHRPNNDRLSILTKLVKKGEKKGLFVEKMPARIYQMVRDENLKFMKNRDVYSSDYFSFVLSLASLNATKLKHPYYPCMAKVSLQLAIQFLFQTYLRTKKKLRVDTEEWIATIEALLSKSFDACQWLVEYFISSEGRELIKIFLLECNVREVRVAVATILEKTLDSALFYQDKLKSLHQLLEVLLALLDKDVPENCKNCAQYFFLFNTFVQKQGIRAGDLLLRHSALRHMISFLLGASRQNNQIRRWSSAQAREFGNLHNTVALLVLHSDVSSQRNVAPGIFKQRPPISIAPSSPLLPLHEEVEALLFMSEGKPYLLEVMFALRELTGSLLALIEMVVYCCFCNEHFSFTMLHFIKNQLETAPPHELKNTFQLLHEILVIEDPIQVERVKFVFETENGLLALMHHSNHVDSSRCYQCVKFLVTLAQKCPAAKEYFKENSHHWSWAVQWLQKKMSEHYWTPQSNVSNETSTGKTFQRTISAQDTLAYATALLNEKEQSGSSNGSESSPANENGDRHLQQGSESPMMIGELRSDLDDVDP

Cc1ccccc1OCC(=O)N1CCN(C(=O)CCl)CC1
inactive: [1] -0.401 | [2] 0.0214 | [3] -0.309 | [4] -0.0662 | [5] -0.249
